Screening data: PubChem BioAssay, National Center for Advancing Translational Sciences (NCATS)
FLuc counter: firefly luciferase modulation, counter-screen for miR-21 project | P08659 | purified FLuc, Km substrates, luminescence inhibition | Potency, µM (titrated, usually from 57.5 µM), inactives show at the top dose activity change, negative = inhibition, most hits filed as inhibitors | 360,000 compounds, 6.9% hits;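 further: plate controls were vehicle for no effect and reference inhibitor for full effect; nearly all actives have a fitted effect of over 55% in size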
Target sequence (P08659 whole entry, looked up): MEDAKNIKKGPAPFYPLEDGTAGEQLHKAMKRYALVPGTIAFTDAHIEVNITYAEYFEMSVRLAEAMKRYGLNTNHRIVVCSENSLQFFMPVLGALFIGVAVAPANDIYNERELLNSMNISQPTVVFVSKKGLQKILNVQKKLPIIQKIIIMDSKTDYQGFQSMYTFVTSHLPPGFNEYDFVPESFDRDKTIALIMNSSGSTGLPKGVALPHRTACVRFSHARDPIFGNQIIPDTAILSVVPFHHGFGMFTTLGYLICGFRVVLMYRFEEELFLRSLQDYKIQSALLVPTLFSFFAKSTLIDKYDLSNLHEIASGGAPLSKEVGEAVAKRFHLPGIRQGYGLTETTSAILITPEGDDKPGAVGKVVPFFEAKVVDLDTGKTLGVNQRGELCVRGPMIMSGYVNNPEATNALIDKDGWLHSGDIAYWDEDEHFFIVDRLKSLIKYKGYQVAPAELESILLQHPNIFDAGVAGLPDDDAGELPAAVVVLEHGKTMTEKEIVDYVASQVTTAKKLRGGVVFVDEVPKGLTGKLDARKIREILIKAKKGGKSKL
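Purified P. pyralis luciferase (10nM final) with 10uM D-luciferin and 10uM ATP (Km levels) in 50mM Tris acetate pH 7.5, 10mM Mg acetate, 0.01% Tween-20, 0.05% BSA; qHTS 6-point titration, ~60 µM downward; luminescence read.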
uPA generation: blocks generation of uPA at the cell surface | Potency, µM (highest dose often 38.3 µM), without a hit: at the highest dose activity change, negative = inhibition, hits mostly inhibitors | 330,000 compounds, 0.31% hits | cell surface uPA generation assay, qHTS | AID 540303; active means well fitted inhibition curve with a large enough effect; inconclusive means small, poorly fitted or top-dose-only effect; inactive means no such curve, though single readings can be large or run the other way; tested in mouse RAW 264.7 cells; further: on the % scale 0 is the no-effect control and ±100 the full control effect; nearly all actives have a fitted effect of over 55% in size
Rab9 promoter act: activates the Rab9 promoter; Huh7 Rab9 promoter-luciferase reporter, luminescence, 24 h; Potency, µM (titrated, usually from 9.22 µM), inactives show top-dose activation, negative = inhibition, hits mostly activators; 320,000 compounds, 2.8% hits; further: % of control where 0% means no effect; nearly all actives have a fitted effect of over 60% in size
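Luciferase signal after 10 min detection reagent at ambient indicates Rab9 promoter upregulation; stably transfected Huh7 cells were treated 24 h with compound in DMSO at 37 °C, 5% CO2.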
NPC1 promoter act: activates the NPC1 promoter; Huh7 NPC1 promoter luciferase reporter, 24 h; Potency, µM (doses to about 9.22 µM), for the others: top-dose activation, hits mostly activators; 320,000 compounds, 2.4% hits; AID 485313; further: % of control where 0% means no effect; nearly all actives have a fitted effect of over 60% in size
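Compounds in DMSO were transferred onto Huh7 NPC1-luciferase reporter cells pre-incubated 2 h; after 24 h at 37 °C, Amplite reagent was dispensed and luminescence recorded 10 min later.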
ELG1 genotox: genotoxicity induction in ELG1-luciferase HEK293T cells. HEK293T ELG1-luciferase reporter, luminescence, 16 h. Potency, µM (series often up to 46 µM), without a hit: top-dose activity change, positive = activation, usual class: activators. 330,000 compounds, 1.3% hits. AID 504466; further: % of control where 0% means no effect; nearly all actives have a fitted effect of over 60% in size
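Reporter readout depends on ELG1 protein level, which increases with genetic stress. After 16 hr compound exposure at 37 °C, luciferase activity was quantified using ONE-Glo.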
SMN2 splice enh: enhancers of SMN2 splice variant expression; Potency, µM (highest dose often 46.1 µM), for inactives: at the top dose activity change, positive = activation, most hits filed as activators; 210,000 compounds, 2.8% hits; AID 1458; HEK293 SMN2-luciferase splicing reporter, luminescence, 30-36 h; further: % of control where 0% means no effect; nearly all actives have a fitted effect of over 55% in size
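HEK293 cells carry an SMN2 […]–luciferase reporter in which exon 7 inclusion puts luciferase in frame. Cells were plated 10-12 h before compound addition, then incubated 30-36 h at 37C. ONE-Glo luminescence was read; sodium butyrate at 4.5 mM final served as control.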
* marks the source's active call; other numbers are inactive results; ? = inconclusive; / = no result given; [ ] = remark or other dose. Only some compounds are listed: those with a hit (about 7.3% of all), similar ones and a draw of the others. Unless noted, the call rests on the fitted dose curve; in most records, active means well fitted curve in the direction sought with a large enough effect; inconclusive means small, poorly fitted or top-dose-only effect, or another doubt; inactive means no such curve, though single readings can be large; an effect the other way counts as inactive or inconclusive. Potency means the concentration at half of the fitted maximal effect.

SMILES	FLuc counter	uPA generation	Rab9 promoter act	NPC1 promoter act	ELG1 genotox	SMN2 splice enh
COCCn1c(C)cc(C(=O)COC(=O)c2n[nH]c3ccccc23)c1C	0.426µM*	-11.4%	0.224µM*	0.398µM*	0.231µM*	-32.3%
CCOC(=O)c1sc2nc3c(cc2c1N)COC(C)(CC)C3 (centres undefined)	1.35µM*	-4.3%	0.794µM*	0.794µM*	?	10µM*
COc1ccc(CCC(=O)Nc2nc3ccccc3[nH]2)cc1	?	-0.6%	2.24µM*	3.55µM*	?	-1.2%
Cc1ccc(CNc2nc3nc(C)c(Cl)c(C)n3n2)cc1	/	/	/	/	/	15.2%
Cc1ccc(C)n1-c1ccc(C(=O)NN=C2CCCC2)cc1	2.4%	-0.7%	2.2%	-3.6%	5.1%	23.3%
COc1cccc(C2C(C(=O)Nc3ccc(Cl)cc3)=C(C)Nc3c(C(=O)Nc4ccccc4)cnn32)c1OC (centres undefined)	-5.9%	/	/	/	/	3.5%
Cc1cc(C(=O)Nc2ccccc2C(=O)O)c(C)o1	23.9µM*	-0.6%	1.2%	-1.8%	2.7%	/
CCc1ccc[n+](-c2[nH]c(=O)sc2/C=N/N=C(\[O-])c2cccnc2)c1	-2.2%	-1.6%	-3.6%	-17.6%	1.4%	/
COCc1ccc(C(=O)N2CCCC(C(=O)c3ccc(Cl)cc3C)C2)o1 (centres undefined)	0.9%	3.9%	-1.1%	2.6%	-7.6%	/
COc1ccc(NC(=O)c2ccc3ncsc3c2)cc1	8.49µM*	-5.7%	1.41µM*	3.16µM*	?	/
CN(c1ccc(Cl)cc1)S(=O)(=O)c1nnc(NC(=O)C2CCCCC2)s1	0.7%	/	/	/	/	/
CC(C)C(=O)Nc1cccc(C(=O)Nc2nnc(C(F)(F)F)s2)c1	16.9µM*	/	/	/	/	13.7%
O=C(Nc1ccccc1Cl)NC1CCCCCCC1	13.5µM*	-1.6%	?	?	?	/
CCOC(=O)c1ccc(-n2cc(C(=O)c3cccnc3)nn2)cc1	?	0.1%	-0.8%	-23.5%	-2.6%	/
O=C(Nc1ccc(F)cc1F)C1CCN(c2ncccn2)CC1	0.3%	/	/	/	/	-3.5%
CCOc1ccccc1NC(=O)c1ccc2c(=O)n3c(nc2c1)CCCCC3	?	-7.6%	3.7%	10.7%	-5.7%	/
CC(C)CN1C(=O)C(=O)N(CC(=O)c2ccc3c(c2)OCO3)C1=O	3.1%	0.6%	0.3%	9.9%	?	/
COC(=O)c1ccc(CSc2nccn2C)cc1	?	2.3%	18.1%	18.4%	13µM*	11.2µM*
CS(=O)(=O)c1ccccc1C(=O)Nc1ccc(-c2nc3ccccc3o2)cc1	23.9µM*	-3.5%	?	?	8.8%	/
O=C(Nc1nc2ccc(F)cc2s1)c1ccccn1	0.536µM*	-18.3%	0.0891µM*	?	?	-54.1%
Cc1cccnc1NC(=S)Nc1ccc(Cl)c(Cl)c1	?	2.2%	?	10.7%	?	?
O=C(Nc1ccc(F)c(Cl)c1)c1cc(S(=O)(=O)N2CCc3ccccc3C2)ccc1F	-2.3%	/	/	/	/	/
CN(C)c1ccc(N2CN=C3SCC(=O)N3C2)cc1	10.7µM*	-6.3%	6.3%	14.9%	?	-12.2%
COc1ccc(-c2nc3cc(NC(=O)Cc4ccc(Cl)cc4)ccc3o2)cc1OC	-5.5%	/	/	/	/	-8.6%
Cc1ccc(C(=O)NCCc2c[nH]c3ccccc23)c(C)c1	6.75µM*	-6.5%	3.16µM*	1.58µM*	9.0%	/
Cc1ccccc1OCc1nnc(SCC(=O)Nc2ccc(N3CCOCC3)c(Cl)c2)n1C	19µM*	0.1%	-2.1%	3.9%	-1.2%	-0.7%
CCn1cc(Cl)c(C(=O)Nc2cccc(C(F)(F)F)c2)n1	?	7.5%	27.7%	8.7%	-13.9%	-6.1%
Cc1c(C(=O)NCc2cccnc2)sc2nc(-c3ccccc3)cn12	23.9µM*	-24.7%	?	23.1%	?	/
Cc1ccc(NC(=O)Nc2ccc(F)c(Cl)c2)cc1	4.26µM*	-11.5%	?	?	8.1%	12.6µM*
